Screening data (PubChem)
HT1080-NT tox = kills 2HG-producing HT-1080-NT fibrosarcoma cells; HT-1080-NT fibrosarcoma viability, CellTiter-Glo ATP luminescence, 48 h; Potency, µM (doses to about 46.1 µM), inactives show at the highest dose activity, negative = less viability, usual class: cytotoxic; 1.6% of 360,000 active;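 further: NT is the 2HG producing partner of a matched IDH1 knockdown line; potency means the concentration at half of the fitted maximal effect; 0% = DMSO-treated cells and -100% = media-only wells without cells; nearly all actives have a fitted effect of over 55% in size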
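Read-out is CellTiter-Glo luminescence after 10 minutes at room temperature, following 48 hours' compound treatment of HT-1080-NT cells (750 cells/well, RPMI, 5% FBS, 37 degrees C).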
TDP1 cell noCPT = qHTS for Inhibitors of human tyrosyl-DNA phosphodiesterase 1 (TDP1): qHTS in cells in absence of CPT; AID 686978, 2013; 15% of 420,000 active; DT40 Tdp1-/- hTDP1 cells, no CPT, ATP luminescence, 48 h; Potency, µM (series often up to 46.2 µM), without a hit: at the highest dose activity change, negative = growth inhibition, most hits filed as inhibitors; further: potency means the concentration at half of the fitted maximal effect; nearly all actives have a fitted effect of over 55% in size
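Compound effects on proliferation are scored in DT40 Tdp1-/-;hTDP1 cells in the absence of CPT. ATP levels (CellTiter-Glo luminescence) are recorded after a ≥48 hr, 37 °C incubation.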
IL1B secr inh = inhibitors of inflammasome signaling (IL-1 beta secretion) | THP-1 LPS/ATP IL-1B secretion, AlphaLISA, 16 h; stronger effect = lower value | 4.7% of 360,000 active | activity change, % at 57.5 µM; in the data active means activity change below about -50%; inconclusive means mostly about -30% to -49%
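Secreted IL-1B measured by AlphaLISA bead assay after 16 h compound exposure of THP-1 cells; compounds (final up to 57.5 uM) added 1 h before LPS (250 ng/mL) and ATP (1.25 mM) stimulation; lower signal means less secretion.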
TDP1 cell CPT = DT40-hTDP1 cell growth loss with CPT. chicken DT40 Tdp1-/-;hTDP1 cells + 20 nM CPT, ATP luminescence, 48 h. Potency, µM (titrated, usually from 46.2 µM), for inactives: at the highest dose activity change, negative = growth inhibition, usual class: inhibitors. 12% of 420,000 active. AID 686979; further: potency means the concentration at half of the fitted maximal effect; nearly all actives have a fitted effect of over 55% in size
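Chicken DT40 Tdp1-/- cells complemented with human TDP1, 400 cells/well, exposed to compounds plus 20 nM camptothecin for at least 48 h at 37 C; viability read as ATP content by CellTiter-Glo luminescence.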
HT1080 IDH1KD tx = toxicity to HT-1080 IDH1 knockdown cells (counter line) | 2% of 360,000 active | Potency, µM (titrated, usually from 46.1 µM), for inactives: at the top dose activity, negative = toxicity, most hits filed as cytotoxic | HT-1080 IDH1 knockdown viability, ATP luminescence, 48 h;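 further: potency means the concentration at half of the fitted maximal effect; 0% = DMSO wells and -100% = cell-free medium wells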
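CellTiter-Glo luminescence after 48 h compound exposure at 37 degrees C of IDH1-knockdown HT-1080 cells in 5% FBS RPMI. %Activity scaled between DMSO wells and cell-free media wells, with curves fitted and assigned curve classes.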
* marks the source's active call; other numbers are inactive results; ? = inconclusive; nt = no result shown; [ ] = dose if it differs, or a comment. Rows were chosen to be rich in hits. Some 19% of all compounds tested hit in one or more screens of this group. Unless noted, the call rests on the fitted dose curve; in most records, active means well fitted curve in the direction sought with a large enough effect; inconclusive means small, poorly fitted or top-dose-only effect, or another doubt; inactive means no such curve, though single readings can be large; an effect the other way counts as inactive or inconclusive. Unless noted, on the % scale 0 is the no-effect control and ±100 the full control effect.

SMILES	HT1080-NT tox	TDP1 cell noCPT	IL1B secr inh	TDP1 cell CPT	HT1080 IDH1KD tx
CC1C(=O)N(Cc2cn(CCC3OCCCO3)nn2)CCS(=O)(=O)N1Cc1ccc(-c2ccc(F)cc2)cc1 (stereo not given)	4.1%	18.4µM*	-12.4	11.6µM*	-15.1%
CC1N=C(SCC(=O)c2ccc(F)cc2)N2C(C)N=C(SCC(=O)c3ccc(F)cc3)N12 (stereo not given)	-3.5%	4.11µM*	27.7	4.11µM*	2.3%
O=C(CN1CCOCC1)Nc1ccc(NC(=O)c2ccccc2F)cc1	23.9%	-17.4%	20.6	-10.8%	5.4%
CCOC(=O)c1nnn(-c2ccc([N+](=O)[O-])cc2[N+](=O)[O-])c1C	?	11.6µM*	?	11.6µM*	?
Clc1ccc(-c2cc3nc(NCc4cccc(Cl)c4)ccn3n2)cc1	-14.8%	25.9µM*	17.5	?	-21.7%
CN(C)CCCN=c1cc(-c2ccccc2)oc2ccc(Cl)cc12	0.3%	?	-50.2*	10.3µM*	-10.6%
O=C(Nc1ccc(C(=O)O)cc1)/C(=C\c1cccc([N+](=O)[O-])c1)NC(=O)c1ccc(Br)o1	7.2%	-5.0%	0.6	-12.5%	17.6%
N#Cc1ccc(S(=O)(=O)N2CCN(c3nc(-c4ccccc4)nc4ccccc34)CC2)cc1	21.7%	?	nt	-14.7%	25.5%
Cc1nc2ncnn2c(C)c1Cc1ccc(Cl)cc1F	-10.1%	-2.5%	33.4	4.4%	5.8%
CC(C)(C)c1csc(NC(=O)CCS(=O)(=O)c2ccc(F)cc2)n1	-13.4%	8.2µM*	-5.2	8.2µM*	?
Cc1ccc(/C(O)=C2/C(=O)C(=O)N(c3ccccn3)C2c2cccc([N+](=O)[O-])c2)cc1 (stereo not given)	-18.9%	-1.9%	23.2	13.1%	-16.2%
Cc1cc(C)c(NC(=S)NC(NC(=O)c2ccccc2)C(Cl)(Cl)Cl)c(C)c1 (stereo not given)	?	5.8µM*	-74.8*	?	?
C/C(Cl)=C\Cn1c(Nc2ccccc2)nc2c1c(=O)n(C)c(=O)n2C	0.2%	?	-5.7	11.2µM*	1.6%
CCC(C)NC(=O)c1ccc2c(c1)N(Cc1ccccc1)C(=O)c1ccccc1S2(=O)=O (stereo not given)	nt	-19.6%	nt	?	nt
O=C(NCc1cccs1)C(=O)NCC(c1ccco1)N1CCN(c2ccc(F)cc2)CC1 (stereo not given)	-8.4%	23.1µM*	-5.3	?	-22.1%
O=C(/C=C/c1ccc([N+](=O)[O-])cc1)NCCc1ccccc1	7.5%	?	-9.0	?	12.2%
Cc1ccc(C(=O)Nc2ccncc2)cc1[N+](=O)[O-]	-5.3%	0.731µM*	-54.5*	?	-2.2%
COc1ccc(/C=C/c2cc(O)cc(O[C@H]3OC(CO)C(O)C(O)C3O)c2)cc1 (stereo not given in full)	nt	-1.5%	nt	0.3%	nt
NNC(=O)CN1C(c2ccccc2Br)=Nc2ccc(Br)cc2C1c1ccccc1 (stereo not given)	-2.7%	16.4µM*	-6.9	?	-11.7%
COc1ccc(CNC(=O)Nc2nc(C(N)c3ccccc3)cs2)cc1 (stereo not given)	?	20.6µM*	0.0	?	?
CN1CCC(=O)N([C@H](CSc2ccc(Br)cc2)c2ccccc2)CC1	-4.4%	?	-3.7	?	-11.2%
CCOC(=O)c1c(NC(=O)/C=C/C(=O)O)sc(C)c1-c1ccc(Cl)cc1	?	13µM*	-71.3*	?	23.1µM*
